Results from PubChem BioAssay (NCATS).
Inconclusive results are not listed. Calls of active or inactive are those of the source. Calls follow the shape of the dose curve; as a rule, active = well fitted inhibition curve with a large enough effect; inconclusive = small, poorly fitted or top-dose-only effect; inactive = flat fitted curve, though single readings scatter.

How the values were obtained:
Test in all cases: qHTS profiling for inhibitors of Plasmodium falciparum proliferation (AID 504749); also: nearly all actives have a fitted effect of over 60% in size
[1] = tested on: ATS95; conditions: P. falciparum in erythrocytes, SYBR Green DNA, 72 h; series mostly up to 28.7 µM
Method in brief: (§1)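 Each compound contacts P. falciparum-infected red blood cells for 72 h at 37 C; lysis buffer (Tris, EDTA, saponin, Triton X, SYBR Green I) is added and fluorescence measured next morning; values normalized to controls.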

[2] = tested on: C2A; conditions: P. falciparum in erythrocytes, SYBR Green DNA, 72 h; series mostly up to 28.7 µM
Method in brief: as §1

[3] = tested on: CP211; conditions: P. falciparum in erythrocytes, SYBR Green DNA, 72 h; series mostly up to 28.7 µM
Method in brief: as §1

[4] = tested on: CP215; conditions: P. falciparum in erythrocytes, SYBR Green DNA, 72 h; series mostly up to 28.7 µM
Method in brief: as §1

[5] = tested on: CP217; conditions: P. falciparum in erythrocytes, SYBR Green DNA, 72 h; series mostly up to 28.7 µM
Method in brief: as §1

[6] = tested on: CP238; conditions: P. falciparum in erythrocytes, SYBR Green DNA, 72 h; series mostly up to 28.7 µM
Method in brief: as §1

[7] = tested on: CP250; conditions: P. falciparum in erythrocytes, SYBR Green DNA, 72 h; series mostly up to 12.8 µM
Method in brief: as §1

[8] = tested on: CP252; conditions: P. falciparum in erythrocytes, SYBR Green DNA, 72 h; series mostly up to 12.8 µM
Method in brief: as §1

[9] = tested on: CP256; conditions: P. falciparum in erythrocytes, SYBR Green DNA, 72 h; series mostly up to 28.7 µM
Method in brief: as §1

[10] = tested on: CP265; conditions: P. falciparum in erythrocytes, SYBR Green DNA, 72 h; series mostly up to 12.8 µM
Method in brief: as §1

[11] = tested on: CP266; conditions: P. falciparum in erythrocytes, SYBR Green DNA, 72 h; series mostly up to 12.8 µM
Method in brief: as §1

[12] = tested on: CP268; conditions: P. falciparum in erythrocytes, SYBR Green DNA, 72 h; series mostly up to 28.7 µM
Method in brief: as §1

[13] = tested on: CP269; conditions: P. falciparum in erythrocytes, SYBR Green DNA, 72 h; series mostly up to 28.7 µM
Method in brief: as §1

[14] = tested on: CP325; conditions: P. falciparum in erythrocytes, SYBR Green DNA, 72 h; series mostly up to 28.7 µM
Method in brief: as §1

[15] = tested on: CP329; conditions: P. falciparum in erythrocytes, SYBR Green DNA, 72 h; series mostly up to 28.7 µM
Method in brief: as §1

[16] = tested on: ECU; conditions: P. falciparum in erythrocytes, SYBR Green DNA, 72 h; series mostly up to 28.7 µM
Method in brief: as §1

[17] = tested on: FAB9; conditions: P. falciparum in erythrocytes, SYBR Green DNA, 72 h; series mostly up to 28.7 µM
Method in brief: as §1

[18] = tested on: P93_24; conditions: P. falciparum in erythrocytes, SYBR Green DNA, 72 h; series mostly up to 28.7 µM
Method in brief: as §1

[19] = tested on: PAD; conditions: P. falciparum in erythrocytes, SYBR Green DNA, 72 h; series mostly up to 28.7 µM
Method in brief: as §1

[20] = tested on: SC27B; conditions: P. falciparum in erythrocytes, SYBR Green DNA, 72 h; series mostly up to 28.7 µM
Method in brief: as §1

Measured: Potency

C[C@@H]1O[C@H](O[C@@H]2C=C3CC[C@H]4[C@@H](CC[C@]5(C)[C@@H](c6ccc(=O)oc6)CC[C@]45O)[C@@]3(C)CC2)[C@@H](O)[C@H](O)[C@@H]1O
inactive: all assays above

CNc1ccc(C(=O)CC(O)CCC(C)C2OC(=O)CC(O)CC(=O)CC(O)CC(O)CC(O)CC(O)CC3(O)CC(O)C(C(=O)OC)C(CC(O[C@@H]4OC(C)C(O)C(N)C4O)/C=C/C=C/C=C/C=C/C=C/C=C/C=C/C2C)O3)cc1 (stereo not given in full)
inactive: all assays above

CC([C@H](O)c1ccccc1)N(C)C (stereo not given in full)
inactive: all assays above
